# From PubChem BioAssay AID1851 (National Center for Advancing Translational Sciences (NCATS), 2009)
# Hit rate of the full screen: of about 16,000 compounds, about 5,700 (36%) were called active. Not shown: some 24% with an inconclusive outcome. Some of the results follow. Unmarked numbers belong to inactive results. Calls follow the shape of the dose curve; as a rule, active = well fitted curve in the direction sought with a large enough effect; inconclusive = small, poorly fitted or top-dose-only effect, or effect the other way; inactive = no such curve, though single readings can be large or run the other way.
# Target: Cytochrome P450 1A2 (Homo sapiens) (UniProt P05177)
# Assay: Cytochrome panel assay with activity outcomes
# Settings: recombinant CYP, pro-luciferin dealkylation, luminescence, p450-cyp1a2; series mostly up to 57.1 µM; activity, negative = inhibition: at the top concentration
# % is scaled to controls: 0 for no effect and ±100 for the full control effect.
# Chain of Cytochrome P450 1A2 (Homo sapiens) (P05177 whole entry, looked up): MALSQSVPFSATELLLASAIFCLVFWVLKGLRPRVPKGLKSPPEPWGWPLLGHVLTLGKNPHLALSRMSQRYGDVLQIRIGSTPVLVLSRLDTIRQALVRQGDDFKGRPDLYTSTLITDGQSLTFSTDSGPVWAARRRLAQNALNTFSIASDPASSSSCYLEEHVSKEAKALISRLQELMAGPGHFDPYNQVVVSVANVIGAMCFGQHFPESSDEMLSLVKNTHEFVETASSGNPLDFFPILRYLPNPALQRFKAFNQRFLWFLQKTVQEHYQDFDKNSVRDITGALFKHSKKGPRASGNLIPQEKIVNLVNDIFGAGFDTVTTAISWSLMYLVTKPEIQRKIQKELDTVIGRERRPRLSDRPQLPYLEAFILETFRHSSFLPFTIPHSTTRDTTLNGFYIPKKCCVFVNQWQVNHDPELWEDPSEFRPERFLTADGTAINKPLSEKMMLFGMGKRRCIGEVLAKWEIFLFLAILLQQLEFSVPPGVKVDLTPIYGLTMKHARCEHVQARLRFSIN
SMILES,"activity, negative = inhibition",AC50
CCc1ccccc1NC(=O)c1ccc(F)c(S(=O)(=O)N2CCC(C(N)=O)CC2)c1,1.23%,–
COc1cccc(Cn2c(=O)c(-c3cccs3)nc3cncnc32)c1,–,5.01 µM (active)
CCOc1cc(CNCCCN2CCOCC2)cc(Br)c1OCC(=O)Nc1cccc(C(F)(F)F)c1,-15.4%,–
COCC(=O)N/N=C/c1ccc(Sc2nc3ccccc3s2)o1,–,15.8 µM (active)
CC(=O)OC[C@@H]1O[C@H](C/C=N\OCC[C@H]2C=C[C@H](OC(C)=O)[C@@H](COC(C)=O)O2)C=C[C@@H]1OC(C)=O,-12.9% [at 11.4 µM],–
CC(=O)O[C@H]1C2=CO[C@H](C)[C@H]3[C@H]4C5=C([C@H](O)[C@H]6O[C@@H]6C5=O)[C@H](O[C@H]4C)[C@@]23C(=O)[C@H]2O[C@@H]21,-0.486% [at 11.4 µM],–
COc1ccc(CNc2ccnc(-c3cccc(NS(C)(=O)=O)c3)n2)c(OC)c1,–,15.8 µM (active)
N[C@@H](CSCc1ccccc1)C(=O)O,-9.6% [at 11.4 µM],–
Cc1ccc(N(C(=O)Cn2nnc(-c3ccc(F)cc3)n2)C(CC(C)C)C(=O)NCC2CCCO2)cc1 (stereo not drawn),-2.51%,–
CC1(C)CC(=O)C2=C(C1)Nc1cc3c(cc1C2c1ccc(F)cc1)OCO3 (stereo not drawn),–,6.31 µM (active)
COc1ccc(Oc2ncc3nc(-c4cccs4)c(=O)n(C)c3n2)cc1,–,3.16 µM (active)
COc1ccc(NC(=O)N2CCCC3(CCNCC3)C2)cc1,-1.6%,–
CN(C)c1ccc(-c2cncnc2-n2ccnc2)cc1,–,2.51 µM (active)
CCC#CCOCC(=O)Nc1ccccc1,–,25.1 µM (active)
CCOc1ccccc1/C=C(\C#N)C(N)=O,–,2 µM (active)
O=C(CCc1nc2ccccc2c(=O)[nH]1)OCC(=O)N1CCN(S(=O)(=O)c2ccccc2)CC1,-26.8%,–
COC(=O)CCSc1cc([N+](=O)[O-])cc2c1c(C1OCCS1)nn2-c1ccccc1 (stereo not drawn),–,28.2 µM (active)
N#C/C(=C\c1ccc(O)c(O)c1)C(=O)Nc1ccccc1,–,0.501 µM (active)
CSCC[C@H](NC(=O)CC(C)(C)C)c1nc2ccccc2[nH]1,-6.75%,–
CC(C)(C)c1ccc(C(=O)NCCC(=O)NCc2ccco2)cc1,–,1.58 µM (active)
O=C(c1csnn1)N1CCC2(CCCN(Cc3ccccc3)C2)CC1,-7.35%,–
COc1cccc(C(=O)Nc2nc3c(s2)CN(C)CC3)c1,–,12.6 µM (active)
Cc1sc2nc(C3CC3)nc(SCC(=O)N3CC(=O)Nc4ccccc43)c2c1C,–,6.31 µM (active)
Cc1nc2c(OCc3ccccc3)cccn2c1CC#N,–,0.398 µM (active)

SMILES,"activity, negative = inhibition",AC50
Cn1c(SCC(=O)N2CCN(S(=O)(=O)c3ccccc3)CC2)nc2ccccc21,-17.9%,–
OC[C@@H](O)COc1cccc2ccccc12,–,0.631 µM (active)
Cc1c(CC(C)(C)C(=O)O)n(Cc2ccc(Cl)cc2)c2ccc(F)cc12,–,15.8 µM (active)
S=C(NCc1ccco1)N1CCN(C(c2ccccc2)c2ccccc2)CC1,4.67%,–
COc1ccccc1-c1cc(NCc2cccc(C)c2)ncn1,–,1.58 µM (active)
N=C1SCC(=O)N1c1nc(-c2ccccc2)cs1,–,1.41 µM (active)
CCOC(=O)C1CCCN(C(=O)C2CCN(S(=O)(=O)N3CCC4(CC3)OCCO4)CC2)C1 (stereo not drawn),-7.11%,–
O=C(O)c1cc(=O)cc(C(=O)O)[nH]1,2.72%,–
COc1ccc(CNc2ccnc(-c3ccc(N(C)C)cc3)n2)c(OC)c1,–,3.16 µM (active)
CNc1oc(-c2cccs2)nc1C#N,–,2.24 µM (active)
Cc1cc(=Nc2ccc3c(c2)c(N)cc(C)[n+]3C)nc(N)n1C,-5.28% [at 2.29 µM],–
Cc1cccc(NC(=O)c2cc(=O)c3ccccc3o2)n1,–,2 µM (active)
O=C(CSc1nc2ccccc2c(=O)n1CCCC(=O)N1CCCC1)NCc1ccco1,-10.2%,–
Cc1nonc1NC(=O)N1CCCC1,-14.6%,–
CC(C)=NO[C@@H](C)c1cn([C@@H]2COC[C@@H]2O)nn1,-6.31% [at 11.4 µM],–
CCCSc1cc(N2CCCC2)nc(-c2ccccc2)n1,–,0.631 µM (active)
CC(C)[C@H](NC(=O)OC(C)(C)C)[C@@H](O)CC(=O)C(C)(C)C,0.674% [at 11.4 µM],–
COc1ccc(C2(C(=O)N3CCOCC3)CCCC2)cc1,-1.36%,–
Cc1ccc([C@@H](O)c2cnc(C)n2Cc2ccccc2)cc1,-10.8% [at 11.4 µM],–
Cc1ccccc1C(=O)c1c[nH]c(C(=O)NCC2CCCO2)c1 (stereo not drawn),–,25.1 µM (active)
CCCC[C@@H]1C[C@H]1C(NC(=O)c1ccc(-c2ccccc2)cc1)c1ccc(-c2ccccc2)cc1 (stereo partly drawn),0.142%,–
Nc1c(O)cccc1C(=O)C[C@@H](N)C(=O)O,-7.38% [at 25.6 µM],–
Cn1cc(-c2nc3cnc(N4CCNCC4)nc3n(-c3ccccc3)c2=O)c2ccccc21,–,15.8 µM (active)
Cc1ccc(C(=O)NCC2CCCO2)cc1N1CCCC1=O (stereo not drawn),-17.5%,–
